According to PubChem BioAssay (NCATS):
Inconclusive results are not listed. The call rests on the fitted dose curve; in most records, active means well fitted curve in the direction sought with a large enough effect; inconclusive means small, poorly fitted or top-dose-only effect, or another doubt; inactive means no such curve, though single readings can be large or run the other way. Square brackets hold non-standard residues; d marks the D form. Peptide text beside a SMILES is read from it. * marks the point of attachment. ξ: configuration not given here. Hexanoyl = CCCCCC(=O)*; ξL = CC(C)CC(N)C(=O)O

test: qHTS for inhibitors of Wild type Zika virus screened against the NCATS CANVASS Library (AID 1347396); settings: Vero cells, Zika virus CPE, CellTiter-Glo, 72 h; series mostly up to 45.9 µM; activity change, negative = antiviral: at the top concentration;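 further: ATP luminescence of surviving cells so rescue from viral cell killing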
Method in brief: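 Vero 766 cells, 1000/well, o/n attach; cpds pin-transferred (11-pt qHTS); WT Zika added; 72 h, 37C, 5% CO2; CellTiter Glo lumi. Uninfected + vehicle = 100% inhibition.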
On the % scale 0 is the no-effect control and ±100 the full control effect.

Activity change, negative = antiviral, inactive:
CN1C(=O)C(=O)N2C(=C[C@]3(c4c[nH]c5ccccc45)c4ccccc4N[C@H]23)C1=O 0.215%, CN1CC[C@]23c4ccccc4N[C@H]1[C@]21CCN(C)[C@H]3Nc2ccccc21 -10.7%, C/C=C1/C2=CCCN3C(=O)O[C@H]([C@H]1O)[C@H]23 3.2%, O=C1CC(c2ccc(O)cc2)Oc2ccccc21 (stereo unspecified) 15%, COC1C(C)OC(OCC23C[C@@H]4[C@H](C)CC[C@H]4C4(C=O)CC2C=C(C(C)C)C34C(=O)O)[C@@H](O)[C@H]1O (stereo partly specified) 2.46%, CN1CC[C@@]2([C@@]34CCN(C)[C@@H]3Nc3ccccc34)c3ccccc3N[C@@H]12 3.14%, COc1ccc(-c2oc3cc(OC)cc(OC)c3c(=O)c2O)cc1 -4.81%, CC[C@@H](C)[C@H]1NC(=O)C(CC(C)C)NC(=O)[C@@H](CC(C)C)NC(=O)[C@H](Cc2c[nH]c3ccccc23)NC(=O)CNC(=O)[C@@H](CC(N)=O)NC1=O (stereo partly drawn) (cyclo(GW[dL][ξL][dI][dN])) -19.8%, Cc1cc(O)cc2c1C(=O)c1c(O)cc(O)cc1C2=O -10.3%, C=C(Cl)[C@](Cl)(CBr)CC[C@@H](Br)C(C)(C)Cl 9.8%, C=C[C@]1(C)CC[C@@H]([C@H](C)C(=O)CC=C(C)C)O1 4.61%, CC[C@@H]1C[C@@]2(CC)OC(=O)[C@@]3(CC)[C@H](CC)[C@@H]1[C@@H]23 9.12%, COC(=O)c1cccc2oc(-c3cccc4oc(-c5c(C)cccc5O)nc34)nc12 0.0981%, C[C@@]12CCC[C@@](C)(C(=O)OP(=O)(O)OC[C@H]3O[C@@H](n4cnc5c(N)ncnc54)[C@H](O)[C@@H]3O)[C@H]1C[C@@H](O)[C@@]13C[C@@H](CC[C@@H]21)[C@](C)(O)C3 4.77%, CCC(C)=C1OC(=O)[C@H](C)[C@H](O)[C@H](Cc2cccnc2)NC(=O)C(NC(=O)c2ncccc2O)C(C)OC1=O (stereo partly specified) 13.1%, C[C@@]12CCC[C@@](C)(C(=O)O)[C@H]1CC[C@@]13C[C@@H](CC[C@H]12)[C@](C)(O)C3 18.4%, O=C1OC(CCO)c2cccc(O)c21 (stereo unspecified) 8.75%, C=C1C[C@]23C=CC(=O)[C@@](C)(CCCC(C)C(=O)N[C@@H](CO)C(=O)O)[C@@H]2C[C@@H]1CC3 (stereo partly specified) -4.87%, COc1cc2ccc(=O)oc2c(O)c1O[C@@H]1O[C@H](CO)[C@@H](O)[C@H](O)[C@H]1O -10.9% [at 27.4 µM], C/C(=C\[C@@H](C)CC/C=C/CC/C=C/C(=O)O)[C@@H](O)[C@H](C)C(=O)CCCC1CC(=O)NC(=O)C1 15.4%, CO[C@@H](C[C@@H](C)[C@@H](O)/C=C/C=C/CNC(=O)C(C)(C)[C@H](O)\C(C)=C/C=C\C=C\Cc1cnco1)[C@]1(O)[C@@H](C)C(=O)N(C)[C@@]12COC2=O -5.92%, O=C1CC(c2ccc(O)cc2)Oc2cc(O)cc(O)c21 (stereo unspecified) -1.77%, O=C1CC(c2ccc(O)cc2)Oc2cc(O)ccc21 (stereo unspecified) 15.8%, CN1CC[C@@]23c4ccccc4N[C@@H]1[C@@]21CCN(C)[C@@H]3Nc2ccccc21 10.4%, C[C@@]12CCC[C@@](C)(C(=O)O)[C@H]1C[C@@H](O)[C@@]13C[C@@H](CC[C@@H]21)[C@](C)(O)C3 -1.73%, O=Cc1ccc2n1C[C@]1(OC2)O[C@H](CO)[C@@H](O)[C@@H]1O -7.81%, C=C[C@@]1(C)CC[C@@H]([C@H](C)C(C)=O)O1 -1.67%, C/C=C(/CO)C(=O)O[C@@H]1[C@H](O)[C@@H](C(=O)OC)O[C@@H]2C[C@H]3OC(n4cnc5c(N)ncnc54)[C@H](OC)[C@H]3O[C@@]12O (stereo partly specified) -6.55%, C/C=C/[C@H]1[C@H]2C(=O)c3c(O)c(C)c(O)c(C)c3[C@]1(C(=O)O)C(=O)C=C2C -0.577%, C[C@@]12C[C@@H](C[C@@H]3C(=O)O[C@@H](c4ccoc4)[C@H](OC(=O)c4ccccc4)[C@@H]31)OC2=O -6.77%, C=C1CCC2C(C)(C(=O)O)CCC(CC/C(C)=C/C(=O)NC(CCC(N)=O)C(=O)O)[C@@]2(C)C1 (stereo partly specified) 4.14%, C=C1[C@@]2(C)CC3C4(C)CCC(O)C(C)(C)C4CCC3(C)[C@]1(C(=O)OC)C(=O)C(C)(O)C2=O (stereo partly specified) 71.8%, CC(C)=CCC[C@]1(C)[C@H]2CC(=O)[C@@]3(CO3)[C@@H]1C2 -0.49%, CCCCCC(=O)N[C@@H](CC(C)C)C(=O)N[C@H](C=O)CCC(=O)O (Hexanoyl-Leu-Glu-aldehyde) 1.72%, COc1ccc([C@@H]2c3cc4c(cc3C(=O)C(C)C2C)OCO4)cc1OC (stereo partly specified) 18.8%, CC1(C)CC[C@]2(CO)CC[C@]3(C)C(=CCC4[C@@]5(C)CC[C@H](O)C(C)(C)C5CC[C@]43C)C2C1 (stereo partly specified) -2.16%
